SMILES strings stand for the structures.

This test is described as follows: adipocyte viability effects, profiling panel, cell-based, 3T3-L1 adipocytes, calcein-AM fluorescence, 48 h, basal (AID 1163). Note: test concentration not given here. The note with it: 3T3-L1 adipocytes viability, higher = more signal.
For `Cc1ccc(S(=O)(=O)N2[C@@H](c3ccccc3)C(C(=O)O)=C[C@H]2C(C)(C)C)cc1`, the z-score was -0.625.
In the case of `C=C1C(=O)C=C2CN(C(=O)c3ccccc3)[C@@](Cc3ccc(F)cc3)(C(=O)OC)[C@@H]12`, the z-score was -1.94.
Consider `COC(=O)[C@@]1(Cc2ccc(F)cc2)[C@H]2c3cc(C(=O)N4CCCC4)n(CCc4c[nH]c5cc(F)ccc45)c3C[C@H]2CN1C(=O)c1ccccc1`, for which the z-score is -0.0351.
The same measure for `CCCCN1CC=CC23O[C@@H]4C=CCCOC(=O)C4[C@H]2C(=O)N(CCO)[C@@H]3C1=O` (stereo not given in full): 0.0904.
For the compound `Cc1ccc(S[C@]2(C(=O)NC3CC3)CC(=O)N(C3Cc4ccccc4C3)[C@@H]2c2ccc(CO)cc2I)cc1`, the z-score was 0.689.
Turning to `C=CCOC(=O)[C@H]1[C@@H]2C(=O)O[C@@H](c3ccccc3)[C@@H](c3ccccc3)N2[C@@H](c2ccc(OCCOC(=O)[C@H]3C[C@H]4C(=O)NCC(=O)N4[C@H]3c3cccc(OCCO)c3)cc2)[C@]12C(=O)Nc1ccc(I)cc12`, the z-score is 0.656.
With `CC1(C)OB(/C=C\CC(OC(=O)c2ccncc2)c2ccccc2)OC1(C)C` (stereo not given), the z-score was 0.282.
As to `CC[C@@H](O[Si](C#C[Si](C(C)C)(C(C)C)C(C)C)(C(C)C)C(C)C)c1cn([C@H](CO)Cc2ccccc2)nn1`, the z-score is -1.04.
For `C=C[C@H](OC)[C@@H](O)c1ccc(OC)c(O)c1`, the z-score is -0.678.
For `CC(C)(C)OC(=O)CC[C@@]1(C(N)=O)N=C(c2ccc(OCCCO)cc2)O[C@@H]1c1ccccc1CN=[N+]=[N-]`, the z-score is -0.288.
The same measure for `COCCOC(=O)N1C(=O)[C@@]2(c3cc(C#CCNC(N)=O)ccc31)[C@H](c1ccc(O)cc1)N1[C@H](c3ccccc3)[C@H](c3ccccc3)OC(=O)[C@H]1[C@@H]2C(=O)N1CCc2cc(OC)c(OC)cc2C1`: -0.065; for `COc1cc2c(cc1O)C(C)N(Cc1sc3ccccc3c1Cl)CC2` (stereo not given): -0.0046; for `COCCOC(=O)N1C(=O)[C@@]2(c3cc(C#CCC(C(=O)OC)C(=O)OC)ccc31)[C@H](C(N)=O)[C@H]1C(=O)O[C@H](c3ccccc3)[C@H](c3ccccc3)N1[C@@H]2c1ccccc1OCCO`: 1.27.
As for `C[C@H]1C2[C@H](Cc3ccccc3)NC(=O)[C@]23C(=O)N[C@@H](Cc2ccccc2)C(=O)N2CCC[C@H]2C(=O)NC/C=C/CC/C=C/C3[C@@H]2O[C@]12C` (stereo not given in full), the figure is 1.18; as for `C[C@@]1([C@@H](NS(=O)(=O)c2cccc3cccnc23)c2ccc(-c3ccccc3)cc2)C[C@H]1C1CCCCC1`, -0.516.
For `COc1ccc(CCNC(=O)[C@@H]2c3ccccc3C(=O)N(Cc3cc(F)cc(C(F)(F)F)c3)[C@H]2c2ccc(CO)cc2)cc1`, the z-score was 1.33.
As to `C=CC[C@H](O)c1ccc(O)c(F)c1`, the z-score was 0.329.
The same measure for `CC(C)N1CC=CC23O[C@@H]4/C=C\CCCOC(=O)C4[C@H]2C(=O)N(C(C)CO)[C@@H]3C1=O` (stereo not given in full): 0.512.
Consider `C=CCOC(=O)[C@@H]1[C@H]2C(=O)O[C@H](c3ccccc3)[C@H](c3ccccc3)N2[C@H](c2ccc(OCCOC(=O)[C@H]3C[C@H]4C(=O)N[C@@H](CCCCN(C)C)C(=O)N4[C@H]3c3cccc(OCCO)c3)cc2)[C@@]12C(=O)Nc1ccccc12`, for which the z-score was -0.453.
On to `COCCOC(=O)N1C(=O)[C@@]2(c3cc(C#CC4=CCCCC4)ccc31)[C@H](C(=O)N1CCCCCCC1)[C@H]1C(=O)O[C@H](c3ccccc3)[C@H](c3ccccc3)N1[C@@H]2c1ccccc1OCCO`, for which the z-score is 0.922.
`CCCCCN1CC=CC23O[C@@H]4/C=C\CCCOC(=O)C4[C@H]2C(=O)N(CCO)[C@@H]3C1=O` (stereo not given in full): the z-score is 1.64.
`CC(C)N1C(=O)[C@@]2(Cc3ccccc31)c1ccccc1C(=O)N(Cc1ccccc1)[C@H]2c1ccc(CO)cc1`: the z-score is 0.0609.
With `C=C(CC1([C@@H](NP(=O)(c2ccccc2)c2ccccc2)[C@H]2C[C@@H]2CCCC)CC1)c1cccc(OC)c1`, the z-score was -0.803.
For `CC[C@@H](O[Si](C#C[Si](C(C)C)(C(C)C)C(C)C)(C(C)C)C(C)C)c1cn(Cc2cccc(Cl)c2)nn1`, the z-score was -1.25.
As for `COCCCNC(=O)[C@]1(Cc2ccccc2CN=[N+]=[N-])N=C(c2ccc(OCCCO)cc2)O[C@@H]1c1ccccc1N=[N+]=[N-]`, the z-score is -0.541.
In the case of `COc1ccc([Si](C)(C)[C@H]2[C@H](CC(=O)N(CCO)Cc3ccccc3)O[C@@]3(C(=O)N(Cc4cccc(N5CCCCC5=O)c4)c4ccccc43)[C@@H]2C)cc1`, the z-score was 1.19.
On to `C=C(/C=C\CNS(=O)(=O)c1ccc(C)cc1)[C@H](O)[C@H]1CCCN1S(=O)(=O)c1ccccc1[N+](=O)[O-]`, for which the z-score is 0.186.
As for `[N-]=[N+]=NCc1ccccc1[C@H]1OC(c2ccc(OCCCO)cc2)=N[C@@]1(Cc1ccccc1N=[N+]=[N-])C(N)=O`, the z-score is -0.117.
As for `C=CCN1C(=O)[C@@]2(O[C@@H](CCO)[C@H]([Si](C)(C)c3ccc(OC)cc3)[C@H]2C)c2cc(N3CCCCC3=O)ccc21`, the figure is 0.146; as for `Cc1ccc(S[C@]2(C(=O)NCc3ccccc3)CC(=O)N(Cc3ccccc3C(F)(F)F)[C@@H]2c2ccc(CO)cc2I)cc1`, 0.615.
As to `C=C[C@H](C)[C@@H](OC(=O)Nc1ccc(SC)cc1)c1ccc(OCCO)cc1`, the z-score was -0.0489.
For `CN(C)C(=O)[C@]1(CCS(=O)(=O)c2ccccc2)N=C(c2ccc(OCCCO)cc2)O[C@@H]1c1ccccc1CN=[N+]=[N-]`, the z-score was -0.0349.
Regarding `COC(=O)[C@]1(Cc2ccccc2N=[N+]=[N-])N=C(c2ccc(OCCCO)cc2)O[C@@H]1c1ccccc1CN=[N+]=[N-]`, the z-score was -0.677.
As for `COc1cccc(C)c1NC(=O)O[C@H]1[C@H](OC(=O)Nc2ccccc2)[C@@H](OC(=O)Nc2ccccc2)[C@@H](OC)O[C@@H]1CO`, the figure is 0.861.
For the compound `COCCCNC(=O)[C@@]1(c2ccc([N+](=O)[O-])cc2)CC(=O)N(C2CCCCC2)[C@@H]1c1ccc(CO)cc1I`, the z-score is 0.944.

These data come from PubChem BioAssay.
